# Calls of active or inactive are those of the source. Rule for the calls: active = hit-call score of the fitted dose curve at least 0.9, where 1 is the maximum; inactive = score below 0.9.
# Assay: CCTE_Shafer_MEA_acute_interburst_interval_mean: CCTE's Neural Acute Assay for Mean Interburst Interval, Shafer Lab (AID 2284016);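 note: curves fitted for decrease in interburst interval relative to DMSO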
# In short: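 Rat primary cortical neurons on 48-well MEAs at DIV 13 or 15 were exposed acutely to 0.03-40 uM. Spikes detected at 8x rms noise, 37 C. Mean interburst interval from 40 min recordings expressed as percent change from 40 min pre-treatment baseline.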
Compound,outcome,AC50
CO[C@H]1/C=C/O[C@@]2(C)Oc3c(C)c(O)c4c(O)c(c(/C=N/N5CCN(C)CC5)c(O)c4c3C2=O)NC(=O)/C(C)=C\C=C\[C@H](C)[C@H](O)[C@@H](C)[C@@H](O)[C@@H](C)[C@H](OC(C)=O)[C@@H]1C,inactive,
O=c1[nH]sc2ccccc12,,34.3 µM (active)
CC1=CC(=O)/C(=C(/C)O)C(=O)O1,inactive,
CC(O)CC(C)(C)O (stereo unspecified),inactive,
CCN(CC)C(=O)c1cc(S(=O)(=O)Cc2ccccc2)c(N2CCC(c3ccccc3)CC2)cc1N(CC)CCN(C)C,inactive,
CCCCCCCCCCCCO,inactive,
O=C(O)c1ccccc1-n1cc(C(=O)O)c(=O)c2cc(Nc3c(F)cc(F)cc3Cl)c(Cl)cc21,inactive,
CC[C@@H]1C[C@H](N(Cc2cc(C(F)(F)F)cc(C(F)(F)F)c2)C(C)=O)c2cc(C(F)(F)F)ccc2N1C(=O)OC(C)C,inactive,
O=C1O[C@H]([C@@H](O)CO)C(O)=C1O,inactive,
Clc1ccccc1C(c1ccccc1)(c1ccccc1)n1ccnc1,inactive,
COc1cccc([C@H](O)C2CCN(CCc3ccc(F)cc3)CC2)c1OC,inactive,
Cc1cn([C@H]2C[C@H](N=[N+]=[N-])[C@@H](CO)O2)c(=O)[nH]c1=O,inactive,
CC(C)(C)c1cc(/C=C2\SC(N)=NC2=O)cc(C(C)(C)C)c1O,,14.6 µM (active)
c1ccc2n[nH]nc2c1,inactive,
CN1C(=O)CC[C@H]1c1cccnc1,inactive,
CCN(Cc1cccc(S(=O)(=O)O)c1)c1ccc(C(=C2C=CC(=[N+](CC)Cc3cccc(S(=O)(=O)O)c3)C=C2)c2ccccc2S(=O)(=O)[O-])cc1,inactive,

# From PubChem BioAssay (EPA / NIEHS)
